Most compounds without a hit are left out; they make up all but 2.4% or so of the library.
D2 PAM-1: positively modulates the human D2 dopamine receptor allosterically; P14416; 340,000 tested, 0.34% active; HEK293 T-REx D2, calcium flux, EC20 dopamine potentiation; potentiation, % at 10 µM;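 active = potentiation over 3 SD above the plate norm, cut at about 30% in these data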
Target sequence (P14416 whole entry, looked up): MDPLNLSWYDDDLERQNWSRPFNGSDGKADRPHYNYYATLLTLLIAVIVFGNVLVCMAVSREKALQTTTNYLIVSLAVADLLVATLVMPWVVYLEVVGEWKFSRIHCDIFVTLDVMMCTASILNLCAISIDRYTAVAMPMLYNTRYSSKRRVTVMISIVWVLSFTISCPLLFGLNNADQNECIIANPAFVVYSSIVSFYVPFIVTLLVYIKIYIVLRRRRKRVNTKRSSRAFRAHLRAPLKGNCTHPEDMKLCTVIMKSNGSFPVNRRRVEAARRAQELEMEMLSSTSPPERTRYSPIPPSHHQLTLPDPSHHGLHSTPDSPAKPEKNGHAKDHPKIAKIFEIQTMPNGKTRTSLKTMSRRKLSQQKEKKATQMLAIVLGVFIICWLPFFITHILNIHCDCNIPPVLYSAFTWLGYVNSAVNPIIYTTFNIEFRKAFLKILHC
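Tetracycline-induced HEK293 T-REx cells force-coupled to calcium signalling expressed D2; compounds were pin-added after a 10 s baseline, read kinetically 180 s, then an EC20 dopamine challenge followed with a further 180 s calcium read.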
D2 ag-1: activates the human D2 dopamine receptor; 340,000 tested, 0.53% active; activation, % at 2 µM; HEK293 T-REx D2 cells, calcium flux agonist mode;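 active = activation over 3 SD above normal in the single-dose calcium agonist read, cut at about 30% in these data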
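Calcium-flux readout, 1 cycle/sec over 180 s following compound pin transfer, in inducible HEK293 Trex D2 cells (force-coupled); dopamine controls included. Positive calcium responses during this window marked compounds as potential agonists.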
D2 PAM-2: potentiates the human D2 dopamine receptor allosterically. 360,000 tested, 0.23% active. P14416. potentiation, % (no concentration beside the values). DiscoveRx D2 beta-arrestin cells, luminescence, 90 min; 100% = 57 uM dopamine signal; in the data active = potentiation above about 50%
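D2 cells co-treated with compound plus 50 nM dopamine (EC20) for 90 min at 37 deg C to detect potentiation. Beta-arrestin recruitment was read as enzyme-fragment luminescence after 1 h at ambient temperature. Full response was set by 57 uM dopamine.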
D2 ag-2: human D2 receptor agonism in beta-arrestin assay; P14416; DiscoveRx PathHunter D2 beta-arrestin, luminescence, 90 min; 100% = 57 uM dopamine signal; activation, % (test concentration not listed); 360,000 tested, 0.084% active; AID 624465; in the data active = activation above about 40%
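Agonist mode: compounds alone added to overnight-plated D2 PathHunter cells for 90 min at 37 C, with 57 uM final dopamine (EC100) defining full response. Beta-arrestin recruitment detected by chemiluminescent reagent, read after 1 h at ambient temperature.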
D2 antag: antagonists of human D2 dopamine receptor. HEK293 TREx D2 cells, calcium flux, dopamine EC80. AID 485344. inhibition, % at 10 µM. 340,000 tested, 2% active; in the data active = inhibition above about 30%; inactive = below that, where a call was filed
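Calcium mobilization kinetics were recorded at 1 s intervals in tetracycline-induced HEK293 T-REx D2 cells, first for 180 s after compound addition and then 180 s after EC80 dopamine.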
Each line names hits and unclear results; the compound was inactive in the other large screens.

COc1ccccc1Cn1c(C2CC(=O)N(c3ccccc3OC)C2)nc2ccccc21 (centres undefined)	none (no result: D2 PAM-2, D2 ag-2, D2 antag)
O=C1C=C(c2cccc3c2Oc2ccccc2S3)C[C@@H](c2ccc(Cl)cc2)C1	none
Cc1cc(Cl)ccc1OCC(=O)NNC(=O)CCOc1ccccc1	D2 antag 31
CC(=N/O)/C(C)=N\NC(=O)c1ccccn1	none
Cc1ccccc1C1=C/C(=C(\SS/C(C(=O)c2ccc(OCC(=O)O)c(Cl)c2Cl)=C2\C=C(c3ccccc3C)SS2)C(=O)c2ccc(OCC(=O)O)c(Cl)c2Cl)SS1	none (no result: D2 PAM-1, D2 ag-1, D2 antag)
CN1CCN(C(c2cccc(Cl)c2)c2ccccc2Cl)CC1 (centres undefined)	D2 antag 82.6
CS(=O)(=O)N1CCC(C(=O)N2CCN(c3cccc(Cl)c3)CC2)CC1	none (no result: D2 PAM-1)
CC(C)(C)SCCNC(=O)CN(c1ccccc1)S(=O)(=O)c1ccc(F)cc1	D2 antag 32
COc1ccc(OC)c(C2=NOC(C(=O)NCc3cccnc3)C2)c1 (centres undefined)	none
O=C(NC1CCCC1)C(c1ccc(Cl)cc1)N1CCOCC1 (centres undefined)	D2 antag 32
COc1cc(/C=C2\SC(N3CCc4ccccc4C3)=NC2=O)cc(OC)c1OC	D2 antag 56.3
CCN(CC)C(=O)C1CCCc2c1[nH]c1ccc(Cl)cc21 (centres undefined)	none
COC(=O)c1ccc(NC(=O)c2c(NCc3ccc(C)o3)sc3c2CCCC3)cc1	none (no result: D2 PAM-2, D2 ag-2, D2 antag)
CCn1cc(C(=O)NCCN(CC(C)C)CC(C)C)c(=O)c2cc(S(=O)(=O)N(C)C3CCCCC3)ccc21	none (no result: D2 PAM-2, D2 ag-2, D2 antag)
Cc1ccc(NC(=O)c2nc[nH]c2C(=O)NC2CCN(C(=O)OC(C)(C)C)CC2)cc1	none (no result: D2 PAM-1, D2 ag-1, D2 antag)
O=C(N/N=C/c1ccccc1OC(F)F)C1=COCCO1	D2 antag 32.5
C=CCSc1ncc(CO)n1Cc1ccccc1	D2 antag 36.5
O=C(NCc1ccccn1)c1cccc(S(=O)(=O)Nc2ccc(F)cc2)c1	none
CCOc1ccc(C(=O)Nc2nnc(C)s2)cc1OCC	none
O=S(=O)(CCc1nc2ccccc2s1)c1ccc(Cl)cc1	none
C=CCn1c(COc2ccccc2)nnc1SC(C)C(=O)N/N=C/c1cc(Cl)ccc1O (centres undefined)	D2 PAM-2 58
CCc1ccc(OCC(=O)Nc2ncn[nH]2)c(Br)c1	none (no result: D2 ag-1, D2 PAM-2, D2 ag-2, D2 antag)
Cc1cc(C)c2c(=O)c3c(oc2c1)C(=O)N(CCCOC(C)C)C3c1ccccc1F (centres undefined)	none (no result: D2 PAM-2, D2 ag-2, D2 antag)
C=CCOc1ccccc1CN1CCC(Oc2ccc(C(=O)N3CCCCC3)cc2)CC1	D2 antag 47
CCN1CCc2c(sc(NC(=O)c3ccc(S(=O)(=O)N(CCOC)CCOC)cc3)c2C(N)=O)C1	none (no result: D2 PAM-2, D2 ag-2, D2 antag)
CC(=O)Oc1ccc2c(=O)c(-c3nc4ccccc4s3)coc2c1	none
CCCCN(C)C1=CC2=CC(=C(C#N)C#N)CCC2CC1 (centres undefined)	D2 ag-1 140.1, D2 antag 73.4
CC(=O)Nc1ccc(OCC(O)Cn2c(C)nc3ccccc32)cc1 (centres undefined)	none
O=C(Oc1ccccc1C(=S)N1CCOCC1)c1ccc([N+](=O)[O-])cc1[N+](=O)[O-]	D2 PAM-2 58, D2 ag-2 inconclusive
CCOC(=O)c1cc2c(=O)n3ccccc3nc2n(CCCOC)c1=NC(=O)c1cc2ccccc2o1	none (no result: D2 PAM-2, D2 ag-2, D2 antag)
O=C(c1cccc(F)c1)N1CCC(c2c[nH]c3ccccc23)(c2c[nH]c3ccccc23)CC1	none (no result: D2 PAM-2, D2 ag-2, D2 antag)
O=C(Nc1ccccc1Cl)c1ccc(F)c(S(=O)(=O)NCc2ccc(Cl)c(Cl)c2)c1	none (no result: D2 PAM-2, D2 ag-2, D2 antag)
Cc1cccc(S(=O)Cc2ccc(C(=O)NC3CCN(Cc4ccccc4)CC3)o2)c1 (centres undefined)	D2 antag 44.4
O=C(CSc1nc2ccc(Cl)cc2[nH]1)NCCc1ccccc1	D2 antag 39.4
O=[N+]([O-])c1cc(-n2cnnn2)ccc1N1CCC(Cc2ccccc2)CC1	D2 antag 32

Screening results from PubChem.
